Our source for the outcome values is PubChem BioAssay AID2401 (Southern Research Specialized Biocontainment Screening …, 2010).

Molecules are shown by their SMILES. Screen size: about 2,200 compounds; about 530 (24%) were called active.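 The calls were made as follows: active = inhibition above a set limit at one or more concentrations of the dose series; inactive = inhibition under that limit at every dose.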 These entries were drawn from the full list. Results with a measured potency or affinity are listed apart.

A short description of this test: nmpC-GFP reporter counter-screen in S. Typhimurium, dose response, counter-screen for PhoP regulon inhibitor project, Salmonella Typhimurium, GFP fluorescence (AID 2401).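 Also: S. typhimurium with Mg-insensitive nmpC-GFP reporter grown at 10 µM Mg2+; drop in reporter fluorescence reflects general culture growth inhibition.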 Particulars: 4 h; series mostly up to 150 µM.
With `CC(C)NC(=O)CSc1nc(N)c(NC(=O)c2ccccc2F)c(=O)[nH]1`, the call was inactive.

Consider `Cc1ccc(Cl)cc1-c1ccc(/C=N/n2cnnc2)o1`, for which the result was inactive.

On to `Cc1cccc(C)c1NC(=O)CCCSc1nnc(-c2ccc(Cl)cc2)n1-c1ccccc1`, for which the call was inactive.

Turning to `CCCCn1c(-c2ccccc2)nc2c(=O)n(C)c(=O)[nH]c21`, the call was inactive.

On to `Cc1noc(C)c1CSc1nc2ccccc2nc1NS(=O)(=O)c1ccc(Cl)cc1`, for which the outcome was inactive.

For the compound `C/C(=C\C(=O)c1cccnc1)Nc1ccc(O)cc1`, the call was inactive.

On to `Cc1ccc2occ(/C=N/O)c(=O)c2c1`, for which the compound was classed as inactive.

In the case of `N/C(=N\OC(=O)Cc1ccc(Cl)cc1)c1cccnc1`, the outcome was inactive.

Turning to `CC(=O)Nc1ccc(OC(=O)c2cccnc2)cc1`, the result was inactive.

Turning to `O=C1NN(c2ccccc2)C(=O)/C1=C\c1coc2ccc(O)cc2c1=O`, the compound was called inactive.

With `N/C(=N\OC(=O)COc1ccc(Cl)cc1)c1cccnc1`, the compound was classed as inactive.

Turning to `CCCCn1c(SCC(=O)Nc2nnc(CC)s2)nc2c1c(=O)n(C)c(=O)n2C`, the call was inactive.

As to `Cc1ccc(OCC(=O)N2CCN(S(=O)(=O)c3ccccc3)CC2)c([N+](=O)[O-])n1`, the result was inactive.

Turning to `O=C(CSc1nnc(-c2ccc(Br)cc2)o1)Nc1cccc2ccccc12`, the call was inactive.

As for `COc1ccc(CCN2CC3=C(C2=O)C(c2ccccc2)NC(=O)N3C)cc1OC` (stereo not given), the call was inactive.

For `COc1ccc(C2=Nc3nc(-c4ccccc4)cn3C(c3ccc(OC)cc3)C2)cc1` (stereo not given), the result was inactive.

Regarding `CC(C)CC(=O)N/C(N)=N/c1nc2ccccc2s1`, the outcome was inactive.

Turning to `O=C1NC(=Nc2ccccc2)/C(=C/c2ccco2)S1`, the compound was called inactive.

As to `O=C(CNC(=O)OCc1ccccc1)NCC(=O)N1CCCC1C(=O)OCc1ccccc1` (stereo not given), the call was inactive.

For the compound `CC(NC(=O)CSc1nc2c(cc1C#N)CN(C)CC2)c1ccccc1` (stereo not given), the compound was called inactive.

With `CCCn1c(N)c(C(=O)COC(=O)c2c(C)noc2C)c(=O)n(C)c1=O`, the compound was classed as inactive.

With `CC(CO)(CO)NCc1ccc(-c2ccccc2)cc1`, the result was inactive.

`COc1ccc2c(c1)C1C=CCC1C(c1cc3c(cc1Br)OCO3)N2` (stereo not given): the compound was called inactive.

`O=C1CCCc2c1cc(C(=O)NCc1ccco1)c(=O)n2-c1ccc(Cl)cc1`: the compound was called inactive.

`CCOc1ccccc1Nc1nc2ccccc2n2cnnc12`: the compound was classed as inactive.

Consider `O=C(CCN1CCCCC1)NCC1OCCc2ccccc21` (stereo not given), for which the outcome was inactive.

Regarding `O=C(CCN1CCc2ccccc2C(c2ccccc2)C1)c1ccc2c(c1)OCCO2` (stereo not given), the result was inactive.

On to `c1ccc(Cn2nnc3c(NCc4ccc5c(c4)OCO5)nc(C4CC4)nc32)cc1`, for which the result was inactive.

On to `FC(F)Oc1ccc(NC(=S)NCc2nc3ccccc3[nH]2)cc1`, for which the compound was called inactive.

In the case of `O=C1C2CCCN2c2ccc(S(=O)(=O)N3CCOCC3)cc2N1Cc1ccccc1F` (stereo not given), the outcome was inactive.
